Screening results: PubChem BioAssay, National Center for Advancing Translational Sciences (NCATS)
FMDV inh = foot and mouth disease virus antiviral activity. FMDV antiviral cell-based qHTS. hit rate 1.2% among 410,000. Potency, µM (doses to about 57.9 µM), most hits filed as inhibitors; calls by dose curve; tested in HEK293T cells; further: read-out not given here; nearly all actives have a fitted effect of over 45% in size
Lassa entry inh = blocks Lassa virus binding to or entry into cells; Potency, µM (titrated, usually from 37.9 µM), usual class: inhibitors; Lassa virus pseudotype entry inhibition, cell reporter; hit rate 1.2% among 300,000; AID 540256; calls by dose curve; tested in HEK293 cells; further: nearly all actives have a fitted effect of over 50% in size
Marburg entry inh = blocks Marburg virus binding to or entry into cells. Marburg virus pseudotyped entry inhibition, cell reporter. hit rate 1.8% among 300,000. Potency, µM (doses to about 37.8 µM), most hits filed as inhibitors; calls by dose curve; tested in HEK293 cells
HCMV inh = inhibitors of human cytomegalovirus; HFF cells, HCMV-luciferase reporter, 72 h; stronger effect = lower value; activity change, negative = inhibition, % at 57.5 µM; AID 1259415; hit rate 4.5% among 410,000; in the data active means activity change below about -60%; inconclusive means no clear call, values can overlap the other calls; inactive means above about -39%
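After 16 h attachment at 37C, HFF cells received test compound and HCMV-luciferase (1 PFU/cell); reporter luminescence read 72 h later, data normalized against buffer-only and known inhibitor Salinomycin.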
HCV inh = HCV inhibition | Huh7.5.1 HCVcc-Cre infection, luciferase reporter, 44 h | Potency, µM (titrated, usually from 41.8 µM), hits mostly inhibitors | hit rate 3.4% among 340,000; active means well fitted inhibition curve with a large enough effect; inconclusive means small, poorly fitted or top-dose-only effect, or another doubt; inactive means no such curve, though single readings can be large or run the other way
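After 44 h co-culture of compound, cells and HCVcc-Cre (~0.5 moi), substrate is added for 15 min at room temperature and luciferase measured over 15 sec. Cells were seeded at 1,000/well and pre-cultured 4 h.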
Numbers stand for hits; [ ] = dose if it differs, or a comment. Only some compounds are listed: those with a hit (about 7.9% of all), similar ones and a draw of the others.

Cc1cc(C(=O)COc2cccnc2[N+](=O)[O-])c(C)n1-c1ccccc1F was read as FMDV inh inactive, HCMV inh -97.3 and HCV inh inactive.
Screening CC1=C(C(=O)OCc2ccc3c(c2)OCO3)C(c2ccc(O)c([N+](=O)[O-])c2)NC(=O)N1 (stereo unspecified) returned FMDV inh inactive, Lassa entry inh inactive, Marburg entry inh inactive, HCMV inh inconclusive and HCV inh inactive.
CCC(=C(c1ccc(O)cc1)c1ccc(OCCN(C)C)cc1)c1ccccc1 was read as FMDV inh inactive and HCMV inh inactive.
Screening CSc1nc(O)c(C(c2ccc(O)cc2)c2c(O)nc(SC)[nH]c2=O)c(=O)[nH]1 returned FMDV inh inactive, HCMV inh -69 and HCV inh inactive.
For CCc1cccc(C)c1NC(=O)Cn1nc(C)c2nn(-c3ccc(Cl)cc3)c(C)c2c1=O the results were FMDV inh inactive, Lassa entry inh inactive and HCMV inh -62.
O=C(c1cccc(S(=O)(=O)NCc2ccccc2)c1)N1CCN(c2ccccc2Cl)CC1 was read as FMDV inh inactive, Marburg entry inh inactive, HCMV inh inactive and HCV inh 11µM.
For CCn1ccc2c(OCC(=O)NCc3ccc(C)cc3)cccc2c1=O the results were FMDV inh inactive, Lassa entry inh inconclusive and HCMV inh inactive.
NC(=O)c1cc([N+](=O)[O-])ccc1NCc1ccc(N)cc1 was read as FMDV inh 8.9µM, HCMV inh inactive and HCV inh inactive.
`CN(C)S(=O)(=O)Oc1cccc(C(=O)Nc2cccc(Cl)c2)c1` gave FMDV inh inactive, Lassa entry inh inconclusive, Marburg entry inh inactive, HCMV inh inactive and HCV inh 8.9µM.
`O=C(N/N=C/c1ccccc1)c1sccc1OCc1ccc(F)cc1` gave FMDV inh inactive, Lassa entry inh inactive, Marburg entry inh inconclusive, HCMV inh -62.3 and HCV inh inconclusive.
COc1ccc(-n2sc3ccccc3c2=O)cc1 was read as FMDV inh inconclusive and HCMV inh -102.0.
For Cc1nc(-c2ccc(F)cc2)c(CC(=O)Nc2ccc(C)c(S(=O)(=O)N3CCOCC3)c2)s1 the results were FMDV inh inconclusive, Lassa entry inh inconclusive, Marburg entry inh 5µM and HCV inh 7.9µM.
Screening Cc1ccsc1/C=N/Nc1nc(=O)[nH]nc1C returned FMDV inh inactive, Lassa entry inh 18µM, Marburg entry inh inconclusive, HCMV inh inactive and HCV inh inconclusive.
Screening Cc1ccc2nc(-c3cccc(N)c3)oc2c1 returned Lassa entry inh inconclusive, Marburg entry inh inconclusive, HCMV inh inactive and HCV inh inactive.
`COc1ccc(-c2cnc(C)o2)cc1S(=O)(=O)Nc1ccc(C)c(F)c1` gave FMDV inh inactive, Lassa entry inh inconclusive and HCMV inh inactive.
COc1ccc(COC(=O)C2=C(C)NC(=O)NC2c2ccc(OC)cc2)cc1 (stereo unspecified) was read as FMDV inh inconclusive, HCMV inh -64 and HCV inh inconclusive.
Screening O=C(CCS(=O)(=O)c1nc(-c2cccs2)cc(C(F)(F)F)n1)Nc1cccc(O)c1 returned FMDV inh 22µM, Lassa entry inh inactive, Marburg entry inh inconclusive and HCMV inh -99.
For COc1ccc(NC(=O)CCc2nnc3n(C)c(=O)c4sccc4n23)cc1Cl the results were FMDV inh inactive, Lassa entry inh inactive, Marburg entry inh inconclusive and HCMV inh inactive.
Screening CC1CN(c2ncc(/C=N/NC(=O)c3ccccc3O)s2)CC(C)O1 (stereo unspecified) returned FMDV inh inactive, Lassa entry inh inactive, Marburg entry inh inactive, HCMV inh inactive and HCV inh inactive.
CCOc1ccccc1NC(=O)N(Cc1ccc(F)cc1)C1CCN(CC)CC1 was read as FMDV inh inactive, Lassa entry inh inconclusive and HCMV inh inactive.
`COc1ccc(CNC(=O)Cn2c(=O)oc3cc(S(=O)(=O)N4CCCCCC4)ccc32)cc1` gave FMDV inh inactive, Lassa entry inh inconclusive and HCMV inh inconclusive.
Screening CCOC(=O)c1c(C)[nH]c(C)c1S(=O)(=O)N1CCN(c2ccc(Cl)cc2)CC1 returned FMDV inh inactive, Lassa entry inh inactive and HCMV inh inactive.
Screening Cc1onc(-c2ccccc2Cl)c1C(=O)NCc1nc(-c2ccc(C(F)(F)F)cc2)no1 returned FMDV inh inconclusive, Lassa entry inh 10µM, Marburg entry inh inconclusive, HCMV inh inactive and HCV inh inconclusive.
Screening COc1cccc(C(C(=O)NC(C)(C)C)N(Cc2ccc(C)cc2)C(=O)CCC(=O)Nc2cc(C)on2)c1OC (stereo unspecified) returned FMDV inh inconclusive, Lassa entry inh inconclusive, Marburg entry inh inconclusive, HCMV inh inactive and HCV inh 11.2µM.
For Cc1cc(C)nc(N/N=C/c2sccc2C)n1 the results were FMDV inh inactive, Lassa entry inh inactive, Marburg entry inh inconclusive, HCMV inh -80 and HCV inh inactive.
COc1ccc(-n2nc(C(=O)N3CCN(c4cccc(C(F)(F)F)c4)CC3)c3c4ccccc4n(C)c3c2=O)cc1Cl was read as FMDV inh inactive, Lassa entry inh inactive, Marburg entry inh inactive and HCMV inh inactive.
`COc1cc(/C=C(\C#N)c2nc3ccccc3[nH]2)cc(OC)c1O` gave FMDV inh inactive, Lassa entry inh inactive, Marburg entry inh inactive, HCMV inh inactive and HCV inh inconclusive.
Cc1ccc(C(C)C)c(OCC(=O)Nc2ccc3c(c2)nc(CCN2CCCCC2)n3C)c1 was read as FMDV inh inactive, HCMV inh -81 and HCV inh 10µM.
For CCCN(CCC)C(=O)CSc1nc2ccccc2c(=O)n1Cc1ccco1 the results were FMDV inh inactive, Lassa entry inh inactive and HCMV inh inactive.
For C=CCc1cccc(/C=N/NC(=O)c2ccccc2OC)c1O the results were FMDV inh inactive, Lassa entry inh inactive, Marburg entry inh inconclusive, HCMV inh -97.4 and HCV inh inconclusive.
`CC(C)c1ccc(NC(=O)N[C@H]2CC[C@@]34CCCN3C(=O)CCC[C@H]4[C@H]2C)cc1` gave HCMV inh inactive.
O=C(NCCCCCCNC(=O)c1ccccc1O)c1ccccc1O was read as FMDV inh inconclusive, Lassa entry inh inactive, Marburg entry inh inconclusive, HCMV inh -78.5 and HCV inh 10µM.
Cn1c(=O)oc2cc(S(=O)(=O)NCCN3CCc4ccccc4C3)ccc21 was read as FMDV inh 5.6µM, HCMV inh inactive and HCV inh inactive.
CC(C)c1ccc(-n2c(-c3ccccc3)c[n+]3c2CCc2ccccc2-3)cc1 was read as FMDV inh 11µM, Lassa entry inh 3.2µM, Marburg entry inh inconclusive, HCMV inh -98 and HCV inh inconclusive.
`COc1cccc(C(=O)Nc2c(C(=O)N3CCN(c4ccc(F)cc4)CC3)oc3ccccc23)c1` gave FMDV inh inactive, Lassa entry inh inactive and HCMV inh inactive.
For CCN(CC)C(=O)[C@H]1C[C@H](CC(=O)NCC23CC4CC(CC(C4)C2)C3)C(=O)N2CCc3c([nH]c4cc(-c5ccco5)ccc34)[C@]12C the results were FMDV inh inconclusive, HCMV inh inactive and HCV inh inactive.
For COc1ccc2nc(N(Cc3cccnc3)C(=O)CCc3ccccc3)sc2c1 the results were FMDV inh inactive, Lassa entry inh inactive and HCMV inh inactive.
CC1=C(C(=O)Nc2cccnc2)C(c2ccc(F)cc2)n2nc(SCc3ccccc3)nc2N1 (stereo unspecified) was read as FMDV inh inactive, Lassa entry inh inactive, Marburg entry inh inactive and HCMV inh inactive.
`COC(=O)c1c(C)oc2ccc(N(C(=O)c3ccncc3)S(=O)(=O)c3ccc(C)cc3C)cc12` gave FMDV inh inconclusive, Lassa entry inh inconclusive, Marburg entry inh 5.6µM, HCMV inh -92 and HCV inh 1.6µM.
